These molecules were tested against Rho-associated protein kinase 1 (Homo sapiens) (UniProt Q13464). Conditions: at 1 µM.
Sequence of Rho-associated protein kinase 1 (Homo sapiens) (Q13464 2-1354 limits assumed): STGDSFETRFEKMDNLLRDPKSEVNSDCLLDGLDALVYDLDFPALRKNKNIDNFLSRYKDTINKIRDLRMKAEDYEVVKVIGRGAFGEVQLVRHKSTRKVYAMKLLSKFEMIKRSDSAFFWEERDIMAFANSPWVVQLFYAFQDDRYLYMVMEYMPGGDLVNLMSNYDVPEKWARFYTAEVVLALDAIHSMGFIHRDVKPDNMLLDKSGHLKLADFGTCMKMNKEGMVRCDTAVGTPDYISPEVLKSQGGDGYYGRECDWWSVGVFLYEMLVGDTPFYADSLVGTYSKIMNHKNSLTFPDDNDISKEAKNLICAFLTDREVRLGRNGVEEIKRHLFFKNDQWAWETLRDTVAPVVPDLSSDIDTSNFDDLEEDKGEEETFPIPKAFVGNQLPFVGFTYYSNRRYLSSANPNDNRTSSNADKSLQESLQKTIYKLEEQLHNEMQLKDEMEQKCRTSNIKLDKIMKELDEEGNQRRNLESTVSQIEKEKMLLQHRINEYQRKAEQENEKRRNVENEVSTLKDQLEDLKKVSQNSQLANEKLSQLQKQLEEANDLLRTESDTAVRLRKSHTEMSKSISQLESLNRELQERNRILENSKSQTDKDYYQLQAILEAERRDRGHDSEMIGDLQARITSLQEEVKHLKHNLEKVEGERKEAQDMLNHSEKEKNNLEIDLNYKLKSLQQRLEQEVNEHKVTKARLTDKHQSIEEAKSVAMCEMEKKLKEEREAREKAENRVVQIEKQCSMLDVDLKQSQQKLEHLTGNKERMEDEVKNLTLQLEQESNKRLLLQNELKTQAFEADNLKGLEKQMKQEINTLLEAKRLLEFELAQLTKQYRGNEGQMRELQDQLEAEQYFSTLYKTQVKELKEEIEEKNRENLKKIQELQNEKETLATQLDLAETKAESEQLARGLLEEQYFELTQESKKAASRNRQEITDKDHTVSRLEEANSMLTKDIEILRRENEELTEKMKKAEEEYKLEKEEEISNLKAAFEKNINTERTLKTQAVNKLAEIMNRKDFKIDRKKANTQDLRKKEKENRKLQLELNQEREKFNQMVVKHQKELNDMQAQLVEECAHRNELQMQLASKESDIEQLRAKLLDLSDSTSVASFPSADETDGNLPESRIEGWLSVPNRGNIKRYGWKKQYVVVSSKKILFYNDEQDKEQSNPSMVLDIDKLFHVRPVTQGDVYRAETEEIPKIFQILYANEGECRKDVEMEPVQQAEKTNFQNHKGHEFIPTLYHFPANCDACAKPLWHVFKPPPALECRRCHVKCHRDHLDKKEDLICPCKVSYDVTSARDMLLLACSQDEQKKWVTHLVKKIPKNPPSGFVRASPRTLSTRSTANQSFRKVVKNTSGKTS
`O=C(Nc1nc2ccccc2n1CCN1CCOCC1)c1cccc([N+](=O)[O-])c1` gave a residual activity of 109%.
`COc1ccc2c(c1)c(C1=C(c3c[nH]c4ccccc34)C(=O)NC1=O)cn2CCCN(C)C` was tested, and the residual activity was 105%.
Molecule `O=C1NC(=O)C(c2cn(CCCn3ccnc3)c3ccccc23)=C1Nc1ccccc1` has a residual activity of 120%.
`Oc1cccc(-c2nc(N3CCOCC3)c3oc4ncccc4c3n2)c1` showed a residual activity of 123%.
With `O=c1c(-c2ccc(F)cc2)c(-c2ccncc2)[nH]n1-c1ccc(Cl)cc1` the residual activity was 122%.
In the case of `O=C1Cc2c([nH]c3ccc([N+](=O)[O-])cc23)-c2ccccc2N1`, the residual activity is reported as 107%.
Molecule `COc1ccc(COc2ccc(Cc3cnc(N)nc3N)cc2OC)cc1` has a residual activity of 112%.
`Fc1ccc(-c2nc3n(c2-c2ccncc2)CCS3)cc1` showed a residual activity of 123%.

The molecules below were run against Rho-associated protein kinase 1 (Homo sapiens) (UniProt Q13464). Conditions: at 10 µM.
In the case of `O=S(=O)(NCCNC/C=C/c1ccc(Br)cc1)c1cccc2cnccc12`, the residual activity is reported as 29%.
Molecule `N#C/C(=C\c1ccc(O)c(O)c1)C(=O)NCc1ccccc1` has a residual activity of 123%.
Work on `c1ccc(-c2cnc(Nc3ccc(OCCN4CCCC4)cc3)s2)cc1` yielded a residual activity of 110%.
Molecule `O=C(Nc1nc2ccccc2n1CCN1CCOCC1)c1cccc([N+](=O)[O-])c1` has a residual activity of 106%.
`O=C1C(Cl)=C(N2C(=O)CCC2=O)C(=O)c2ccccc21` gave a residual activity of 88%.
Work on `COc1ccc2c(c1)c(C1=C(c3c[nH]c4ccccc34)C(=O)NC1=O)cn2CCCN(C)C` yielded a residual activity of 124%.
In the case of `CC(C)N(CCC(=O)c1ccc2ccccc2c1)Cc1ccccc1`, the residual activity is reported as 133%.
In the case of `O=C1NC(=O)C(c2cn(CCCn3ccnc3)c3ccccc23)=C1Nc1ccccc1`, the residual activity is reported as 121%.
For `Oc1cccc(-c2nc(N3CCOCC3)c3oc4ncccc4c3n2)c1`, the residual activity was 125%.

From ChEMBL document CHEMBL2218924, “A broad activity screen in support of a chemogenomic map for kinase signalling research and drug discovery” (Biochem J, 2013)
